The source of these data is PubChem BioAssay AID2685 (National Center for Advancing Translational Sciences (NCATS), 2010).

Screen size: about 320,000 compounds; about 2,100 (0.66%) were called active. Another 53% or so got no clear call; they are omitted. The sample holds actives, similar compounds and a random draw of the others, so the mix is not that of the screen. The call rests on the fitted dose curve; in most records, active means well fitted inhibition curve with a large enough effect in the signal ratio, with a control signal flat (not every such curve was filed as active); inconclusive means small, poorly fitted or top-dose-only effect, or effect the other way, or a change in a side signal; inactive means flat fitted curve, though single readings scatter; the % refers to the signal ratio.
Potency means the concentration at half of the fitted maximal effect.

This assay is described as follows: qHTS Assay for Lipid Storage Modulators in Drosophila S3 Cells.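 On cell number change: cells counted by Cell Tracker Red CMTPX staining in the red channel.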 On lipid storage change, negative = inhibition: on the % scale 0 is the no-effect control and ±100 the full control effect. To be noted: BODIPY lipid droplet fluorescence, 18-24 h, cells fed with added oleic acid; cell number change: measured here: cell count max response; series mostly up to 46.1 µM; lipid storage change, negative = inhibition: at the top concentration. In outline: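 Laser-scanning cytometry quantifies lipid droplet accumulation (500–530 nm total intensity; droplet/cell object ratio) in oleic acid-fed (400 uM added) Drosophila S3 cells treated with a concentration series. 20 uM Triacsin C defined 100% inhibition.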
With `O=C(C1CCN(c2nnc(-n3cccc3)s2)CC1)N1CCCCC1`, the call was inactive.

Consider `COC(=O)CN1C(=S)N(C)C(=O)/C1=C/c1cccs1`, for which the molecule was classed as inactive.

`CCOC(=O)N1CCN(C(=O)CN(c2ccccc2OC)S(=O)(=O)c2ccc(C)cc2)CC1`: the molecule was called inactive.

As to `O=C(NCCOc1nc(N2CCOCC2)nc(N2CCOCC2)n1)Nc1ccccc1`, the “lipid storage change, negative = inhibition” value was 6.9% (inactive) and the cell number change was determined as -14.8%.

Regarding `Cc1ccc(CNC(=O)COC(=O)c2ccc(S(=O)(=O)NCc3ccco3)cc2)cc1`, the “lipid storage change, negative = inhibition” value is 14.5% (inactive) and the cell number change was -0.995%.

With `CCOC(=O)NC(O)C(=O)c1ccc(F)cc1` (stereo not given), the “lipid storage change, negative = inhibition” value is 1.22% (inactive).

On to `Brc1ccccc1OCCCN1CCCCCC1`, for which the “lipid storage change, negative = inhibition” value was -11.1% (inactive) and the cell number change is 5.41%.

For the molecule `O=C(O)CC(C(=O)Nc1ccc(Cl)cc1Cl)C1CCCO1` (stereo not given), the “lipid storage change, negative = inhibition” value is 9.88% (inactive) and the cell number change was 5.73%.

Consider `Cc1noc(C)c1S(=O)(=O)N1CCC(C(N)=O)CC1`, for which the “lipid storage change, negative = inhibition” value is 12.8% (inactive) and the cell number change is -15.5%.

Consider `Cc1ccc(C(=O)N[C@H](C(=O)OCc2cc(=O)n3c(n2)sc2ccccc23)C(C)C)cc1`, for which the “lipid storage change, negative = inhibition” value is -0.413% (inactive) and the cell number change was found to be -15.4%.

On to `CC(NC(=O)C1CCCCC1)C(=O)NC1=NCCS1` (stereo not given), for which the Potency is 20.6 µM (active) and the cell number change is -6.79%.

Take `O=c1cc(NCc2ccco2)[nH]c(=O)n1-c1ccc(Br)cc1`: the “lipid storage change, negative = inhibition” value is 1.04% (inactive) and the cell number change is -12.2%.

Turning to `CCOC(=O)Cc1csc(SCC(=O)NC(C)C23CC4CC(CC(C4)C2)C3)n1` (stereo not given), the Potency was 1.64 µM (active) and the cell number change turned out to be 5.41%.

In the case of `O=C(Cc1ccccc1)c1ccc2c(c1)OCCO2`, the “lipid storage change, negative = inhibition” value was 2.3% (inactive) and the cell number change came to 9.53%.

As for `O=C(O)CCCCCNc1nc2ncn(Cc3ccccc3)c2c(=O)[nH]1`, the Potency was 32.6 µM (active) and the cell number change is -20%.

In the case of `CCOc1ccc(NC(=O)CCC(=O)NNC(=O)c2ccco2)cc1`, the “lipid storage change, negative = inhibition” value is 18.2% (inactive).

As to `O=C(Cn1c(CSc2ccccc2)nc2ccccc21)Nc1ccccc1`, the “lipid storage change, negative = inhibition” value is 2.53% (inactive).

In the case of `Cc1cccc(NC(=O)c2cc3c(=O)n4ccccc4nc3n(CC(C)C)c2=N)c1`, the “lipid storage change, negative = inhibition” value was 4.83% (inactive) and the cell number change is 2.38%.

Consider `COc1ccc(OCCNC(=O)c2ccccc2OCC(=O)N2CCCCC2)cc1`, for which the “lipid storage change, negative = inhibition” value is -8.65% (inactive) and the cell number change was -14.3%.

`Cc1c(N=Cc2ccco2)c(=O)n(-c2ccccc2)n1C`: the “lipid storage change, negative = inhibition” value is -7.2% (inactive) and the cell number change was 8.07%.

For `CC(C)=C1SC(N2CCN(c3cccc(Cl)c3)CC2)=NC1=O`, the “lipid storage change, negative = inhibition” value is -7.9% (inactive) and the cell number change turned out to be 5.96%.

On to `CN=C1S/C(=C\c2ccc(O)c(Br)c2)C(=O)N1C`, for which the “lipid storage change, negative = inhibition” value is -10.7% (inactive) and the cell number change was -7.22%.

As for `Cc1c(NC(=O)C(C)N2CC(C)OC(C)C2)c(=O)n(-c2ccccc2)n1C` (stereo not given), the Potency is 7.31 µM (active) and the cell number change was 11.9%.

`O=C(c1ccc([N+](=O)[O-])cc1)N1CCN(Cc2ccccc2)CC1`: the “lipid storage change, negative = inhibition” value was 4.25% (inactive) and the cell number change was 11.4%.

In the case of `CCOC(=O)CC(/C(C)=N\O)c1ccccc1` (stereo not given), the “lipid storage change, negative = inhibition” value was 2.03% (inactive) and the cell number change is -0.923%.

On to `CCOC(=O)c1c(O)c(O)c(C(=O)OCC)n1-c1ccccc1`, for which the “lipid storage change, negative = inhibition” value is -6.73% (inactive) and the cell number change was 6.34%.

With `Cn1c(=O)c(C(=O)NNC(=O)c2ccc(Br)cc2)c(O)c2ccccc21`, the Potency was 16.4 µM (active) and the cell number change was 12.5%.

For `Cc1ccc(S(=O)(=O)C(CCC(=O)N2CCOCC2)S(=O)(=O)c2ccc(C)cc2)cc1`, the “lipid storage change, negative = inhibition” value is 11.4% (inactive) and the cell number change turned out to be -12.5%.

In the case of `O=C(Nc1nc2c(F)cc(F)cc2s1)c1ccc2c(c1)OCCO2`, the “lipid storage change, negative = inhibition” value is 12.2% (inactive) and the cell number change amounted to 6.09%.

Take `CCOC(=O)c1cc2sc(C)cc2n1CC(=O)NCCc1ccccc1`: the “lipid storage change, negative = inhibition” value is -3.61% (inactive) and the cell number change came out at 5.86%.

Consider `N#Cc1c(OCC(=O)c2ccccc2)nc2c(c1-c1ccco1)CCc1ccccc1-2`, for which the Potency is 8.2 µM (active) and the cell number change is -13%.

Regarding `CN(C)CCOC(=O)c1ccc2c(c1)S(=O)(=O)c1ccccc1C2=O`, the “lipid storage change, negative = inhibition” value was 17.4% (inactive) and the cell number change was 0.995%.

`COc1ccc(-n2ncc(C(=O)NC3CC3)c2C2CCN(C(=O)OC(C)(C)C)CC2)cc1`: the Potency was 9.2 µM (active) and the cell number change was -6.59%.

In the case of `CCOC(=O)c1c(C)[nH]c(C(=O)CN2C(=O)NC3(CCCC3)C2=O)c1C`, the “lipid storage change, negative = inhibition” value is 3.01% (inactive) and the cell number change was -4.44%.

Regarding `O=c1c(Cc2c(F)cccc2Cl)c(O)ccn1C1CC1`, the “lipid storage change, negative = inhibition” value is 14% (inactive) and the cell number change was 4.74%.

On to `CC1CCCC(C)N1C(=O)CSc1nnc(NC(=O)c2cccs2)s1` (stereo not given), for which the “lipid storage change, negative = inhibition” value was 13% (inactive) and the cell number change amounted to 3.67%.

On to `O=C(O)c1ccc(NC2=C(N3CCOCC3)C(=O)c3ccccc3C2=O)cc1`, for which the “lipid storage change, negative = inhibition” value was -9.76% (inactive) and the cell number change is -2.96%.

On to `CN1c2ccsc2C(O)=C(C(=S)Nc2ccccc2)S1(=O)=O`, for which the Potency was 18.4 µM (active) and the cell number change is 15.4%.

In the case of `O=Cc1ccccc1OS(=O)(=O)c1ccccc1`, the “lipid storage change, negative = inhibition” value is -12.7% (inactive) and the cell number change is -9.79%.

As for `CCOC(=O)/C(=N\Nc1cccc(Cl)c1)Sc1nnc(-c2ccc(OC)cc2)n1C`, the “lipid storage change, negative = inhibition” value was 13.8% (inactive) and the cell number change stood at 1.18%.

On to `CSc1ccccc1OCc1cc(C(=O)N(C)CC2COCCO2)no1` (stereo not given), for which the “lipid storage change, negative = inhibition” value was -7.6% (inactive) and the cell number change was 5.77%.

With `CC12COC3(C(=O)Nc4nccs4)CC1CCC32C` (stereo not given), the “lipid storage change, negative = inhibition” value was -0.803% (inactive) and the cell number change was 20.9%.

Regarding `COc1ccc([C@@H]2[C@@H]3C(=O)N(C(C)(C)C)C(=O)[C@@H]3[C@]3(C)C(=O)N(c4ccc(C(F)(F)F)cc4)C(=O)N23)cc1`, the “lipid storage change, negative = inhibition” value is -1.6% (inactive) and the cell number change was found to be 14.7%.

Consider `Cc1cc(C)n(CCCN2C(=O)c3cccc4cccc(c34)C2=O)n1`, for which the molecule was classed as inactive.

For `CCc1nc2oc3ccccc3c(=O)c2c(=O)n1CCOC`, the cell number change came to 14.4% and the lipid storage change, negative = inhibition was -1.96% [at 9.22 µM] (inactive).

`CC(=O)NCCOC(=O)Nc1ccncc1`: the Potency is 18.4 µM (active) and the cell number change was -23.8%.
